Experimental data as given in PubChem BioAssay AID504848 (National Center for Advancing Translational Sciences (NCATS), 2011).
Out of some 2,300 compounds screened, about 1,400 (61%) were called active. Another 29% or so got no clear call; they are omitted. Calls follow the shape of the dose curve; as a rule, active = well fitted inhibition curve with a large enough effect; inconclusive = small, poorly fitted or top-dose-only effect, or effect the other way; inactive = no such curve, though single readings can be large or run the other way. So high a share suggests a set chosen from earlier hits. The list shows a part of the results.

Test: Confirmation screen for delayed death inhibitors of the malarial parasite plastid, 96 hour incubation; also: nearly all actives have a fitted effect of over 60% in size
Details: P. falciparum luciferase growth in erythrocytes; series mostly up to 28.7 µM
Method in brief: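 Erythrocytes infected with luciferase-expressing P. falciparum (2% hematocrit, 0.1% parasitemia final) in RPMI 1640 with 0.5% Albumax, exposed to compounds 96 h at 37 C, 5% CO2. Growth inhibition read as decreased luciferase luminescence.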
Potency is read from the fitted curve at half-maximal effect.

SMILES	Potency
Cc1ccc2nc(CNC(=O)C3CCC(=O)N(Cc4ccccc4F)C3)cn2c1 (stereo not given)	11.2 µM (active)
C[C@@H]1c2cccc(O)c2C(O)=C2C(=O)[C@@]3(O)C(O)=C(C(N)=O)C(=O)[C@@H](N(C)C)[C@@H]3[C@@H](O)[C@@H]21	2.51 µM (active)
COc1ccc(C2c3c(ncn(CCN4CCOCC4)c3=N)Oc3ccc4ccccc4c32)cc1OC (stereo not given)	2 µM (active)
Cc1ccc(Nc2cc(C)nc3ccc(C)cc23)cc1	10 µM (active)
O=C(c1ccco1)N1CCN(C2c3ccccc3-c3ccccc32)CC1	12.6 µM (active)
CC1=NCCN1CCNC(=O)Nc1ccc(F)cc1	inactive
COc1cccc(NC(=O)c2ccc(CN3CCN(c4ccccc4)CC3)cc2)c1	14.1 µM (active)
CCCCNC(=O)c1onc(CSc2ccc(Cl)cc2)c1C(=O)O	inactive
CCOC(=O)c1c(-c2cccc(C)c2)csc1NC(=O)c1c(-c2ccccc2)noc1C	8.91 µM (active)
Cc1ccc(C(=O)NC2CCCCC2)cc1S(=O)(=O)N1CCCC1	10 µM (active)
COc1ccc(-n2c(=O)/c(=C\c3cccs3)s/c2=C(/C#N)C(=O)N2CCN(C)CC2)cc1	inactive
Cc1ccc(C(=O)C(C(=O)/C=C/c2ccccc2)=C2SCCCS2)cc1	7.94 µM (active)
Cn1c(=O)n(Cc2ccccc2)c(=O)c2c1nc1n2CCN1Cc1ccco1	7.94 µM (active)
CCCSc1sc(C(=O)OC)c(-c2cccs2)c1C#N	inactive
Cc1cc(C)cc(NC(=O)C2C3C=CC4(O3)C2C(=O)N(CCCN2CCCC2)C4C(=O)NC2CCCC(C)C2C)c1 (stereo not given)	12.6 µM (active)
CC(=O)c1ccccc1OCC(O)CN1CCN(C(c2ccccc2)c2ccccc2)CC1 (stereo not given)	3.55 µM (active)
CN(C)S(=O)(=O)c1cc(NC(=O)C2=COCCO2)ccc1Cl	10 µM (active)
O=[N+]([O-])c1ccc(-c2c(-c3ccccc3)ncc3ccc(F)cc23)cc1	12.6 µM (active)
O=C(C1CCC(=O)N1Cc1ccccc1Cl)N1CCN(c2cccc(Cl)c2)CC1 (stereo not given)	11.2 µM (active)
C[C@@H](CN1C2=NC[C@H](Cc3ccc(O)cc3)N2C[C@H]1Cc1ccc(O)cc1)NC(=O)CCC1CCCCC1	5.62 µM (active)
CN1C[C@@H]2C[C@H]1CN2c1cc2c(cc1F)c(=O)c(C(=O)O)cn2C1CC1	2 µM (active)
COc1ccc(OC)c(CCNC(=O)CCn2nc(C)c3c(C)n(-c4ccccc4)nc3c2=O)c1	5.62 µM (active)
C[n+]1ccn(CC(=O)c2ccc(Cl)cc2)c1	14.1 µM (active)
CCn1c(SCC(=O)Nc2ccc(C)cc2)nc2sc3c(c2c1=O)CCN(C)C3	0.708 µM (active)
O=C1CN(c2nc(-c3cccnc3)nc3scc(-c4ccccc4)c23)CCN1	inactive
